Source: PubChem BioAssay (NCI)
About 79,000 compounds went through this panel and 15% of them were active in at least one assay; those are over-represented in the sample as a whole. Cut-off read from the data, not from the text of the source: active = growth inhibition above about 70%; inactive = the rest.

Assays:
[1] = NCI Yeast Anticancer Drug Screen. Data for the rad50 strain (AID 155);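 note: 0% = growth of vehicle-only cultures of the same strain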; conditions: S. cerevisiae rad50 strain growth inhibition; at 50.0 µM; active compounds read high
In short: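 Genetically altered yeast (DNA repair pathway); compound treatment; growth inhibition vs vehicle ctrl.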

[2] = NCI Yeast Anticancer Drug Screen. Data for the mec2-1 strain (AID 157); conditions: S. cerevisiae mec2-1 strain, at 50.0 µM, active compounds read high
In short: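 Growth inhibition is read against vehicle-treated controls after compound exposure of the mec2-1 yeast strain, which is defective in DNA damage repair or cell cycle control.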

[3] = NCI Yeast Anticancer Drug Screen. Data for the sgs1 mgt1 strain (AID 161);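 note: 0% = growth of cultures given vehicle only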; conditions: S. cerevisiae sgs1 mgt1 strain, at 50.0 µM, active compounds read high
In short: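 This yeast growth screen uses a strain with defined DNA-repair lesions; compound-treated growth is compared with vehicle-treated growth.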

[4] = NCI Yeast Anticancer Drug Screen. Data for the cln2 rad14 strain (AID 165);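 note: 0% = growth equal to vehicle treated cultures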; conditions: S. cerevisiae cln2 rad14 strain, at 50.0 µM, active compounds read high
In short: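 Growth inhibition, relative to vehicle-treated controls, is the read-out. The test organism is a yeast strain with defined genetic alterations, cln2 rad14.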

[5] = NCI Yeast Anticancer Drug Screen. Data for the bub3 strain (AID 167); conditions: S. cerevisiae bub3 mutant strain, at 50.0 µM, active compounds read high
In short: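 Yeast carrying a defined mutation is treated with each compound, and growth is compared with that of vehicle-exposed cells to give inhibition.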

[6] = NCI Yeast Anticancer Drug Screen. Data for the mlh1 rad18 strain (AID 175); conditions: S. cerevisiae mlh1 rad18 strain growth inhibition; at 50.0 µM; active compounds read high
In short: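 Cells of a genetically altered yeast strain, deficient in DNA damage repair, were treated with compound. Their growth was then compared with that of vehicle-treated cultures to give inhibition.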

Measured: growth inhibition

CCCCCCCCCCP(=O)(O)CCCCCCCCCC
inactive: [1] 8.3% | [2] -3.8% | [3] 9.9% | [4] -144% | [5] 21.7% | [6] -16.3%

COC(=O)[C@]1(C)CCC[C@]2(C)C3=C[C@@H](O)[C@@]4(C(C)C)O[C@H]4[C@]3(O)CC[C@@H]12
inactive: [1] -17.9% | [2] -29.3% | [3] -9.15% | [4] -2.7% | [5] -8.25% | [6] -26.6%

O=C1CC2CC(=O)C(S(=O)c3ccccc3)C2C1 (stereo not drawn)
inactive: [1] 6.25% | [2] 11.7% | [3] 20.1% | [4] 3.35% | [5] -1.6% | [6] 18.6%

On1c(-c2ccccc2)c(-c2c(-c3ccccc3)n(O)c3ccccc23)c2ccccc21
inactive: [1] 0% | [2] 6.45% | [3] -4.9% | [4] -24.2% | [5] -7.6% | [6] 15.8%

CC(C)OC(=O)CCCCCc1ccccc1
inactive: [1] 6% | [2] -2.7% | [3] -29.1% | [4] 7.85% | [5] 2.1% | [6] -8.4%

Cc1noc(C)c1N=Nc1ccc2nonc2c1N
inactive: [1] -15.5% | [2] 7.6% | [3] -14.1% | [4] 16.5% | [5] 9.35% | [6] 3.05%

CCC(c1ccc2oc(C)cc2c1)C(CC)c1ccc2oc(C)cc2c1 (stereo not drawn)
inactive: [1] -15.4% | [2] -4.9% | [3] -3.45% | [4] 13.2% | [5] 45% | [6] -23.2%

COc1ncn(C2CC(OC(=O)c3ccc(C)cc3)C(COC(=O)c3ccc(C)cc3)O2)c(=O)n1 (stereo not drawn)
inactive: [1] -8.3% | [2] -9.1% | [3] -14.7% | [4] -22.4% | [5] -0.6% | [6] -3.05%

CC(=O)OC12c3ccccc3-c3ccccc3C1C1C(=O)N(C)C(=O)C12Cl (stereo not drawn)
inactive: [1] -13.4% | [2] -22.2% | [3] -12.2% | [4] 10.4% | [5] 36.5% | [6] 13.2%

OC(CCc1ccco1)CCc1ccco1
inactive: [1] 19.9% | [2] 6.6% | [3] 11.5% | [4] 1.4% | [5] 10.7% | [6] 14.1%

NC(=O)N/N=C/c1ccccc1N
inactive: [1] 5.85% | [2] -6.75% | [3] 0.95% | [4] -22.1% | [5] -8.65% | [6] -2.7%

Nc1cccc(/C=C/c2cccc([N+](=O)[O-])c2)c1
inactive: [1] 18.2% | [2] 37.5% | [3] 12.8% | [4] 4% | [5] 60.3% | [6] 30.2%

O=C(Nc1cccc([N+](=O)[O-])c1)C(=O)C(C(=O)c1ccccc1F)C1OC(=O)C2C=CC=CC21 (stereo not drawn)
inactive: [1] 5.5% | [2] 15.9% | [3] 16.1% | [4] 11.7% | [5] -32.9% | [6] -19.9%

Cc1cc(Cl)c(O)c(-c2cc(-c3ccc([N+](=O)[O-])cc3)c3c(N)[nH]c(=O)nc3n2)c1
inactive: [1] 44.1% | [2] -4.65% | [3] 35.5% | [4] 6.2% | [5] 19.6% | [6] 38%

CCOC1OCCCC1C(OCC)C(C)C (stereo not drawn)
inactive: [1] 39% | [2] 14.7% | [3] 19.4% | [4] 9.35% | [5] -0.7% | [6] 12.4%

CCCCCCOCC(=O)OC
inactive: [1] 10.2% | [2] -9.6% | [3] -1.55% | [4] 8.35% | [5] 9.2% | [6] -2.85%

OC(c1cc(-c2ccccc2)nc2c1ccc1ccccc12)C1CCCCN1 (stereo not drawn)
inactive: [1] 32.5% | [2] 16.7% | [3] -17.1% | [4] 14% | [5] 11.6% | [6] 26.4%

COC(=O)C(=O)c1c(C(=O)OC)nc2nnc(N)n2c1-c1ccc(Cl)c(Cl)c1
inactive: [1] 1.7% | [2] -2.8% | [3] -4.9% | [4] -29.9% | [5] 16.1% | [6] -7.55%

[N-]=[N+]=Nc1ccccc1C(=O)NCCCNC(=O)c1ccccc1N=[N+]=[N-]
inactive: [1] -0.25% | [2] -23.1% | [3] 25% | [4] 1.8% | [5] 19.4% | [6] 16%

CC(C)(C)C(=O)CN
inactive: [1] -19.4% | [2] -10.1% | [3] -9.55% | [4] -71% | [5] 11% | [6] -2.65%

Cc1ccccc1C(N)=O
inactive: [1] 23.7% | [2] 3.6% | [3] 11.2% | [4] -12.6% | [5] 12.8% | [6] 26.5%

CCCC(=O)C(C)C(=O)CC (stereo not drawn)
inactive: [1] -52.1% | [2] -26.9% | [3] -15.7% | [4] 4.3% | [5] -6.8% | [6] 0.5%

O=c1oc2ccccc2c(O)c1C(c1ccc2c(c1)OCO2)N1CCOCC1 (stereo not drawn)
inactive: [1] 23.2% | [2] 25.2% | [3] 8.5% | [4] 25.7% | [5] 1.8% | [6] 19.1%

O=C1CCC(=O)O1
inactive: [1] -8.6% | [2] 17% | [3] -11.7% | [4] 6.45% | [5] 3.95% | [6] -51.9%

O=C(CCCC(=O)N/N=C/c1ccc(I)cc1)N/N=C\c1ccc(I)cc1
inactive: [1] 29.9% | [2] 9% | [3] 25.2% | [4] 25.1% | [5] -1.05% | [6] 17.7%

CCOC(=O)C(/C(=N/NC(=O)OC)C(=O)Nc1ccc(C(C)=O)cc1)c1cnc2ccccc2n1 (stereo not drawn)
inactive: [1] 0.9% | [2] -40.9% | [3] -26.6% | [4] 26.1% | [5] -1.5% | [6] 0.25%

C/C(=N\N=C(/C)c1ccc(-c2ccccc2)cc1)c1ccc(-c2ccccc2)cc1
inactive: [1] 1.2% | [2] -27.8% | [3] 19.1% | [4] 2.2% | [5] 20.8% | [6] 13.3%

C1=CC2C3CSCC3C1C1CC21 (stereo not drawn)
inactive: [1] 7.95% | [2] -7.85% | [3] -4.4% | [4] -35.1% | [5] -17% | [6] -3.05%

CC(C)C1CCC2(CC1)CCN(CCCN(C)C)CC2
inactive: [1] -4.65% | [2] 25.3% | [3] 9.15% | [4] -23.6% | [5] 7.25% | [6] -7.65%

Cc1ccc(S(=O)(=O)OCC2C(COS(=O)(=O)c3ccc(C)cc3)C3CCC2C2C3C3C2C2(C)C(=O)C3(C)C(c3ccccc3)=C2c2ccccc2)cc1 (stereo not drawn)
inactive: [1] 0.35% | [2] -5.2% | [3] 4.2% | [4] -5.7% | [5] -5.5% | [6] 12.3%

COc1ccc2cc(C(C)C(O)c3cc(F)c(F)c(F)c3F)ccc2c1 (stereo not drawn)
inactive: [1] -21.1% | [2] -30.3% | [3] -10.7% | [4] 0.15% | [5] -1.25% | [6] -20.5%

O=C(Cc1cc2c(cc1[N+](=O)[O-])OCO2)c1c[nH]c2ccc(Br)cc12
inactive: [1] 6.45% | [2] -3.9% | [3] 19.6% | [4] 18.5% | [5] -2.2% | [6] 7.55%

Nc1ccc(Br)cc1C(=O)O
inactive: [1] 4.2% | [2] -1.15% | [3] -17.4% | [4] -3.2% | [5] 23.6% | [6] -3.3%

CCCCCCCCCCCCCCCC[Si](Cl)(Cl)Cl
inactive: [1] -0.6% | [2] -10.7% | [3] -5.85% | [4] -22.6% | [5] 2.95% | [6] 10.1%

Cc1cccc(N=C(Nc2cccc(C)n2)Nc2cccc(C)n2)n1
inactive: [1] 31.3% | [2] 15.8% | [3] 35.6% | [4] 36.9% | [5] 25.9% | [6] 31.1%

O=S1(=O)CC(N2CCOCC2)C2=C(O1)c1sc(-c3ccccc3)nc1CC2 (stereo not drawn)
inactive: [1] -16.8% | [2] -7.45% | [3] 14.8% | [4] 14.3% | [5] -4.55% | [6] -3.95%

COc1ccc(C2=C(Cl)c3cc(OC)c(OC)cc3C2Cl)cc1OC (stereo not drawn)
inactive: [1] 41.5% | [2] 18.6% | [3] 21.9% | [4] 26.9% | [5] -6.15% | [6] 17.4%

Oc1nc(-c2ccccc2)sc1-c1ccccc1
inactive: [1] -6.05% | [2] 16.9% | [3] -0.5% | [4] -24% | [5] -10.7% | [6] -9.15%
